# Experimental data reported in PubChem BioAssay AID1159580 (chemical genetic matrix, 2015).
# Where “and” joins values, the source holds several entries; their conditions need not be identical. Equal entries are not always repeated. Hit rate of the full screen: of about 5,500 compounds, about 2,000 (36%) were called active. Inconclusive results (about 18%) are left out. The list shows a part of the results. A number with no mark means an inactive call. Cut-off read from the data, not from the text of the source: active = normalized growth mostly below about 0.91 (no sharp cut-off); inconclusive = no clear call, values can overlap the other calls; inactive = mostly above about 0.92.
# Experiment: chemical genetic growth profiling, strain panel (AID 1159580);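 note: tested at 20 µM; growth read once vehicle control cultures reached saturation at 30 °C; 1 = growth at the plate median or of vehicle wells; lower values mean less growth of the strain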
# Conditions: S. cerevisiae deletion strains, growth OD
smiles,measurement,setting,value
CC1(C)O[C@H]2CC(=O)OC[C@]23[C@H]2CC[C@@]4(C)[C@H](c5ccoc5)OC(=O)[C@H]5O[C@]54[C@]2(C)C(=O)C[C@@H]13,normalized growth,"locus YAL013W, strain DEP1, hits give low values",1.02
same,normalized growth,"locus YAL021C, strain ccr4, hits give low values",0.982
same,normalized growth,"locus YAL026C, strain drs2, hits give low values",0.99
same,normalized growth,"locus YAL030W, strain snc1, hits give low values",0.98
same,normalized growth,"locus YBL061C, strain skt5, hits give low values",0.987
same,normalized growth,"locus YBR009C, strain hhf1, hits give low values",0.968
same,normalized growth,"locus YBR021W, strain FUR4, hits give low values",1.21 [resistant] (active)
same,normalized growth,"locus YBR023C, strain chs3, hits give low values",0.995
same,normalized growth,"locus YBR171W, strain sec66, hits give low values",0.964
same,normalized growth,"locus YBR229C, strain ROT2, hits give low values",1.01
same,normalized growth,"locus YBR231C, strain swc5, hits give low values",1
same,normalized growth,"locus YBR279W, strain paf1, hits give low values",0.992
same,normalized growth,"locus YCL011C, strain gbp2, hits give low values",0.98
same,normalized growth,"locus YCL016C, strain dcc1, hits give low values",0.99
same,normalized growth,"locus YCL029C, strain bik1, hits give low values",0.976
same,normalized growth,"locus YCL061C, strain MRC1, hits give low values",0.974
same,normalized growth,"locus YCL069W, strain vba3, hits give low values",0.969
same,normalized growth,"locus YCR088W, strain abp1, hits give low values",0.984
same,normalized growth,"locus YDL005C, strain med2, hits give low values",0.962
same,normalized growth,"locus YDL035C, strain GPR1, hits give low values",1.02
same,normalized growth,"locus YDL040C, strain nat1, hits give low values",0.984
same,normalized growth,"locus YDL074C, strain BRE1, hits give low values",0.992
same,normalized growth,"locus YDL101C, strain DUN1, hits give low values",0.985
same,normalized growth,"locus YDL134C, strain PPH21, hits give low values",1.01
same,normalized growth,"locus YDL185W, strain tfp1, hits give low values",0.962
same,normalized growth,"locus YDL192W, strain arf1, hits give low values",0.988
same,normalized growth,"locus YDR001C, strain nth1, hits give low values",0.984
same,normalized growth,"locus YDR069C, strain doa4, hits give low values",0.989
same,normalized growth,"locus YDR101C, strain arx1, hits give low values",0.998
same,normalized growth,"locus YDR137W, strain rgp1, hits give low values",1.01
same,normalized growth,"locus YDR150W, strain NUM1, hits give low values",0.994
same,normalized growth,"locus YDR159W, strain sac3, hits give low values",0.99
same,normalized growth,"locus YDR162C, strain NBP2, hits give low values",1.02
same,normalized growth,"locus YDR195W, strain ref2",0.967
same,normalized growth,"locus YDR297W, strain sur2, hits give low values",1.01
same,normalized growth,"locus YDR318W, strain mcm21, hits give low values",0.994
same,normalized growth,"locus YDR334W, strain swr1, hits give low values",0.958
same,normalized growth,"locus YDR335W, strain msn5, hits give low values",0.986
same,normalized growth,"locus YDR388W, hits give low values",1.01
same,normalized growth,"locus YDR392W, strain spt3, hits give low values",0.986
same,normalized growth,"locus YDR502C, strain sam2, hits give low values",0.99
same,normalized growth,"locus YEL003W, strain gim4, hits give low values",0.981
same,normalized growth,"locus YEL037C, strain rad23, hits give low values",0.971
same,normalized growth,"locus YEL061C, strain CIN8 (second series), hits give low values",0.991
same,normalized growth,"locus YEL061C, strain CIN8, hits give low values",1
same,normalized growth,"locus YER015W, strain faa2, hits give low values",0.989
same,normalized growth,"locus YER016W, strain bim1, hits give low values",0.98
same,normalized growth,"locus YER110C, hits give low values",0.975
same,normalized growth,"locus YER111C, strain swi4, hits give low values",0.95
same,normalized growth,"locus YER155C, strain BEM2 (second series), hits give low values",0.952
same,normalized growth,"locus YER155C, strain BEM2, hits give low values",0.995
same,normalized growth,"locus YER167W, strain BCK2, hits give low values",1
same,normalized growth,"locus YFR010W, strain ubp6, hits give low values",0.986
same,normalized growth,"locus YGL078C, strain dbp3, hits give low values",0.985
same,normalized growth,"locus YGL086W, strain mad1, hits give low values",0.993
same,normalized growth,"locus YGL167C, strain pmr1, hits give low values",0.975
same,normalized growth,"locus YGL173C, strain kem1, hits give low values",0.982
same,normalized growth,"locus YGL227W, strain vid30, hits give low values",0.987
same,normalized growth,"locus YGL240W, strain doc1, hits give low values",0.962
same,normalized growth,"locus YGL248W, strain PDE1, hits give low values",1.02
same,normalized growth,"locus YGL253W, strain hxk2, hits give low values",1.01
same,normalized growth,"locus YGR135W, strain pre9, hits give low values",1
same,normalized growth,"locus YGR229C, strain SMI1, hits give low values",1.04
same,normalized growth,"locus YGR252W, strain gcn5, hits give low values",1.07
same,normalized growth,"locus YHR013C, strain ard1, hits give low values",0.95
same,normalized growth,"locus YHR027C, strain rpn1, hits give low values",0.993
same,normalized growth,"locus YHR030C, strain SLT2, hits give low values",1 and 1.01
same,normalized growth,"locus YHR079C, strain IRE1 (second series), hits give low values",0.98
same,normalized growth,"locus YHR079C, strain IRE1, hits give low values",1.03
same,normalized growth,"locus YHR094C, strain hxt1, hits give low values",0.984
same,normalized growth,"locus YHR129C, strain ARP1, hits give low values",1
same,normalized growth,"locus YHR142W, strain chs7, hits give low values",0.973
same,normalized growth,"locus YHR200W, strain rpn10, hits give low values",0.987
same,normalized growth,"locus YIL066C, strain RNR3, hits give low values",1.02
same,normalized growth,"locus YIL073C, strain SPO22, hits give low values",0.932
same,normalized growth,"locus YIL125W, strain kgd1, hits give low values",0.997
same,normalized growth,"locus YIR030C, strain dcg1, hits give low values",0.984
same,normalized growth,"locus YJL092W, strain hpr5, hits give low values",0.962
same,normalized growth,"locus YJL095W, strain BCK1 (second series), hits give low values",0.966
same,normalized growth,"locus YJL095W, strain BCK1, hits give low values",0.985 and 1.03
same,normalized growth,"locus YJL115W, strain asf1, hits give low values",0.95
same,normalized growth,"locus YJL129C, strain trk1, hits give low values",0.973
same,normalized growth,"locus YJL134W, strain LCB3, hits give low values",1
same,normalized growth,"locus YJL154C, strain vps35, hits give low values",0.975
same,normalized growth,"locus YJL164C, strain tpk1, hits give low values",0.986
same,normalized growth,"locus YJL166W, strain qcr8, hits give low values",0.979
same,normalized growth,"locus YJL168C, strain set2, hits give low values",0.989
same,normalized growth,"locus YJL187C, strain SWE1 (second series), hits give low values",0.996
same,normalized growth,"locus YJL187C, strain SWE1, hits give low values",0.967
same,normalized growth,"locus YJR043C, strain POL32, hits give low values",1.05
same,normalized growth,"locus YJR066W, strain TOR1, hits give low values",0.946
same,normalized growth,"locus YJR075W, strain HOC1, hits give low values",0.989
same,normalized growth,"locus YKL009W, strain mrt4, hits give low values",0.963
same,normalized growth,"locus YKL068W, hits give low values",0.987
same,normalized growth,"locus YKL085W, strain MDH1 (second series), hits give low values",0.992
same,normalized growth,"locus YKL085W, strain MDH1, hits give low values",0.992
same,normalized growth,"locus YKL160W, strain elf1, hits give low values",1
same,normalized growth,"locus YKR001C, strain vps1, hits give low values",0.985
same,normalized growth,"locus YKR026C, strain gcn3, hits give low values",0.998
same,normalized growth,"locus YKR091W, strain srl3, hits give low values",0.98
same,normalized growth,"locus YLL001W, strain dnm1, hits give low values",0.959
same,normalized growth,"locus YLL026W, hits give low values",0.988
same,normalized growth,"locus YLL041C, strain sdh2, hits give low values",0.97
same,normalized growth,"locus YLR027C, strain aat2, hits give low values",0.965
same,normalized growth,"locus YLR039C, strain RIC1, hits give low values",1.01
same,normalized growth,"locus YLR058C, strain SHM2, hits give low values",1
same,normalized growth,"locus YLR102C, strain apc9, hits give low values",0.983
same,normalized growth,"locus YLR113W, strain HOG1, hits give low values",1.04
same,normalized growth,"locus YLR221C, strain rsa3, hits give low values",1
same,normalized growth,"locus YLR258W, strain gsy2, hits give low values",0.996
same,normalized growth,"locus YLR262C, strain YPT6 (second series), hits give low values",1.01
same,normalized growth,"locus YLR262C, strain YPT6, hits give low values",1
same,normalized growth,"locus YLR268W, strain sec22, hits give low values",0.961
same,normalized growth,"locus YLR320W, strain mms22, hits give low values",0.992
same,normalized growth,"locus YLR330W, strain CHS5, hits give low values",0.998
same,normalized growth,"locus YLR342W, strain FKS1 (second series), hits give low values",1.07
same,normalized growth,"locus YLR342W, strain FKS1, hits give low values",0.975
same,normalized growth,"locus YLR357W, strain rsc2, hits give low values",0.99
same,normalized growth,"locus YLR370C, strain arc18, hits give low values",0.97
same,normalized growth,"locus YLR371W, strain rom2, hits give low values",0.98
same,normalized growth,"locus YLR384C, strain iki3, hits give low values",0.999
same,normalized growth,"locus YLR418C, strain cdc73, hits give low values",0.994
same,normalized growth,"locus YML016C, strain PPZ1, hits give low values",1.01
same,normalized growth,"locus YML032C, strain rad52, hits give low values",1.01
same,normalized growth,"locus YML120C, strain ndi1, hits give low values",0.969
same,normalized growth,"locus YML124C, strain tub3, hits give low values",0.99
same,normalized growth,"locus YMR058W, strain fet3, hits give low values",0.974
same,normalized growth,"locus YMR078C, strain ctf18, hits give low values",0.982
same,normalized growth,"locus YMR125W, strain sto1, hits give low values",0.985
same,normalized growth,"locus YMR129W, hits give low values",0.99
same,normalized growth,"locus YMR205C, strain PFK2, hits give low values",1.01
same,normalized growth,"locus YMR223W, strain ubp8, hits give low values",0.994
same,normalized growth,"locus YMR231W, strain pep5, hits give low values",0.981
same,normalized growth,"locus YMR263W, strain SAP30, hits give low values",0.985
same,normalized growth,"locus YMR307W, strain GAS1, hits give low values",1.04
same,normalized growth,"locus YNL067W, strain RPL9B, hits give low values",0.961
same,normalized growth,"locus YNL071W, strain lat1, hits give low values",0.995
same,normalized growth,"locus YNL128W, strain TEP1, hits give low values",0.993
same,normalized growth,"locus YNL153C, strain GIM3, hits give low values",0.994
same,normalized growth,"locus YNL183C, strain NPR1, hits give low values",0.934
same,normalized growth,"locus YNL209W, strain ssb2, hits give low values",0.979
same,normalized growth,"locus YNL233W, strain BNI4, hits give low values",0.997
same,normalized growth,"locus YNL248C, strain rpa49, hits give low values",0.979
same,normalized growth,"locus YNL250W, strain rad50, hits give low values",0.932
same,normalized growth,"locus YNL271C, strain bni1, hits give low values",0.987
same,normalized growth,"locus YNL298W, strain CLA4, hits give low values",1
same,normalized growth,"locus YNL307C, strain MCK1, hits give low values",0.983
same,normalized growth,"locus YNL322C, strain KRE1 (second series), hits give low values",0.959
same,normalized growth,"locus YNL322C, strain KRE1, hits give low values",0.997
same,normalized growth,"locus YNR049C, strain mso1, hits give low values",0.956
same,normalized growth,"locus YNR052C, strain pop2, hits give low values",0.994
same,normalized growth,"locus YOL006C, strain TOP1, hits give low values",0.922
same,normalized growth,"locus YOL012C, strain htz1",0.665
same,normalized growth,"locus YOL147C, strain pex11, hits give low values",0.998
same,normalized growth,"locus YOR001W, strain rrp6, hits give low values",0.995
same,normalized growth,"locus YOR061W, strain CKA2, hits give low values",1.01
same,normalized growth,"locus YOR069W, strain VPS5, hits give low values",1
same,normalized growth,"locus YOR070C, strain gyp1, hits give low values",0.992
same,normalized growth,"locus YOR080W, strain dia2, hits give low values",0.961
same,normalized growth,"locus YOR083W, strain WHI5, hits give low values",0.975
same,normalized growth,"locus YOR106W, strain vam3, hits give low values",1.01
same,normalized growth,"locus YOR136W, strain idh2, hits give low values",0.985
same,normalized growth,"locus YOR144C, strain elg1, hits give low values",1.01
same,normalized growth,"locus YOR184W, strain ser1, hits give low values",0.988
same,normalized growth,"locus YOR231W, strain MKK1, hits give low values",1.04
same,normalized growth,"locus YOR265W, strain rbl2, hits give low values",0.984
same,normalized growth,"locus YOR270C, strain vph1, hits give low values",0.988
same,normalized growth,"locus YOR290C, strain snf2, hits give low values",0.973
same,normalized growth,"locus YOR316C, strain cot1, hits give low values",0.992
same,normalized growth,"locus YPL051W, strain arl3, hits give low values",0.986
same,normalized growth,"locus YPL078C, strain atp4, hits give low values",0.97
same,normalized growth,"locus YPL106C, strain sse1, hits give low values",0.939
same,normalized growth,"locus YPL240C, strain hsp82, hits give low values",0.992
same,normalized growth,"locus YPL256C, strain CLN2, hits give low values",1.01
same,normalized growth,"locus YPR119W, strain clb2, hits give low values",0.994
same,normalized growth,"locus YPR141C, strain kar3, hits give low values",0.991
same,normalized growth,"locus YPR163C, strain tif3, hits give low values",1
same,normalized growth,"locus YPR167C, strain met16, hits give low values",0.989
same,normalized growth,"strain wtn01, hits give low values",0.974
